± gives the standard deviation.
What was measured:
Conditions in all cases: modulator concentration 10 µM
[1] = test system: RAW-Dual (murine macrophage reporter line); assay: NF-kB reporter (SEAP) activity fold change vs agonist alone; higher = enhanced NF-kB activity
Outline: (§1)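 In 384-well plates holding 50 000 RAW-Dual murine macrophage reporter cells per well, compound at 10 μM final was pre-incubated for 1 hour at 37 °C, after which a PRR agonist was added overnight. Supernatant SEAP read with QUANTI-Blue at 620 nm absorbance reported NF-κB, and Lucia luciferase read with QUANTI-Luc luminescence reported IRF. Fold change values come from dividing each reporter signal by the mean of agonist-only control wells on the same plate, averaged over replicate plates with propagated errors.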

[2] = test system: RAW-Dual (murine macrophage reporter line); assay: IRF reporter (Lucia luciferase) activity fold change vs agonist alone; higher = enhanced IRF activity
Outline: as §1

[3] = test system: RAW-Dual (murine macrophage reporter line); assay: viability score (confluency relative to resting cells, overnight) (fraction); higher = more viable, active = viable (0.7 or more)
Outline: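 Two confluency masks, generated with IncuCyte software over all imaged wells, were applied to IncuCyte images of RAW-Dual macrophages. The cells, in 384-well plates, had been exposed overnight to 10 μM final compound. The viability score is confluency as a fraction of resting cells, and a compound met the cutoff only with both masks above 70% of resting cells.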

[4] = agonist: CpG ODN 1826 0.5 ug/mL

Compound	NF-kB reporter [1, 4]	NF-kB reporter ([1]; agonist: LPS 0.1 ug/mL)	NF-kB reporter ([1]; agonist: MPLA […])	IRF reporter ([2]; agonist: 3'3'-cGAMP 10 ug/mL)	IRF reporter ([2]; agonist: LPS 0.1 ug/mL)	IRF reporter ([2]; agonist: MPLA […])	viability score [3]
COc1ccc(C2Oc3cc(OC)cc(OC)c3CC2O)cc1 (stereo not drawn)	1.01 ± 0.24	1.01 ± 0.07	1.81 ± 0.81	0.881 ± 0.057	1.12 ± 0.27	1.04 ± 0.1	1.01 (active)
COC(CNC(=O)c1cccc(Br)c1)c1ccccc1C (stereo not drawn)	0.649 ± 0.056	0.999 ± 0.097	0.873 ± 0.04	0.832 ± 0.032	0.96 ± 0.1	0.901 ± 0.21	1 (active)
C#CCOC(=O)CCCC(=O)Nc1ccc([N+](=O)[O-])cc1Cl	0.957 ± 0.066	1.01 ± 0.067	0.975 ± 0.062	1.01 ± 0.036	1.59 ± 0.11	1.3 ± 0.21	0.999 (active)
COCCNc1nc(SCC(=O)Nc2cccc(C(F)(F)F)c2)nc2ccccc12	0.268 ± 0.022	0.549 ± 0.051	0.528 ± 0.043	0.601 ± 0.035	1.29 ± 0.28	1.42 ± 0.46	0.956 (active)
CNC(=O)c1ccc2cc(C3(O)CCn4cncc43)ccc2c1 (stereo not drawn)	0.99 ± 0.15	0.866 ± 0.28	0.937 ± 0.052	0.932 ± 0.04	0.964 ± 0.22	0.945 ± 0.17	0.995 (active)
O=C(O)c1cc(O)c(O)c(O)c1	0.306 ± 0.013	0.876 ± 0.078	0.749 ± 0.062	0.594 ± 0.03	1.16 ± 0.2	0.97 ± 0.27	1.02 (active)
COc1cc(/C=C/C(=O)/C=C(O)/C=C/c2ccc(O)c(OC)c2)ccc1O	0.662 ± 0.16	1.14 ± 0.32	2.02 ± 0.15	0.0871 ± 0.0028	0.279 ± 0.091	0.517 ± 0.041	0.272 (inactive)
CC(=O)c1c(C(C)=O)c(C)n(-c2ccccc2N)c1C	1.04 ± 0.081	0.992 ± 0.1	1.01 ± 0.1	0.983 ± 0.069	1.3 ± 0.21	1.43 ± 0.35	1.01 (active)
COC(=O)C1=CN(CC2CCCO2)C=C(C(=O)OC)C1c1cccc(Cl)c1 (stereo not drawn)	0.59 ± 0.053	0.736 ± 0.065	0.83 ± 0.072	0.82 ± 0.037	1.17 ± 0.069	1.1 ± 0.093	0.994 (active)
Cl.Cl.OCCN1CCN(CC/C=C2/c3ccccc3Sc3ccc(C(F)(F)F)cc32)CC1	1.01 ± 0.046	1.03 ± 0.13	1.04 ± 0.1	0.959 ± 0.058	1.13 ± 0.23	1.22 ± 0.28	1.02 (active)
Cc1ccc(/C(=C\CN2CCCC2)c2ccccn2)cc1.Cl.O	0.96 ± 0.26	1.11 ± 0.056	1.05 ± 0.073	0.672 ± 0.03	1.09 ± 0.13	1.31 ± 0.18	0.553 (inactive)
CCOC(=O)C1=C(C)NC(C)=C(C(=O)OCC)C1c1ccc(Cl)cc1	0.3 ± 0.023	0.27 ± 0.019	0.748 ± 0.026	0.743 ± 0.061	0.636 ± 0.084	1.67 ± 0.2	0.187 (inactive)
N#CC(=Cc1cc(Cl)ccc1OCc1c(F)cccc1Cl)c1nn(CCO)c(N)c1C#N	1.37 ± 0.12	1.19 ± 0.072	0.806 ± 0.063	0.497 ± 0.03	0.931 ± 0.11	0.787 ± 0.049	0.164 (inactive)
COC(=O)c1ccc(-n2nnnc2SCC(=O)Nc2ccc(C)c(C)c2)cc1	0.529 ± 0.32	0.897 ± 0.057	0.98 ± 0.085	0.849 ± 0.063	1.14 ± 0.077	1.19 ± 0.15	1.02 (active)
